Data reported in ChEMBL document CHEMBL1157539, “Thousands of chemical starting points for antimalarial lead identification” (Nature, 2010).
Where “and” joins values, the source holds several entries; their conditions need not be identical. Equal values may be shown once.

What follows are compounds tested on Plasmodium falciparum (assay: GSK_TCMDC: Inhibition of Plasmodium falciparum 3D7 in whole red blood cells, using parasite LDH activity as an index of growth. Test compounds present at 2uM).
Type: functional

Structure (SMILES)	Inhibition
Cl.N=C(N)Nc1ccc(OCCCCCOc2ccc(NC(=N)N)c(Cl)c2)cc1Cl	92%
CCOc1cc(C)ccc1N1CCN(CCN2CCC(NC(=O)c3ccc(-c4ccc(C#N)cc4)cc3)CC2)CC1	84%
O=C(/C=C/c1ccc(C(F)(F)F)cc1)NCCCCCN1CCN(C(=O)Nc2ccc(Cl)cc2)CC1	88%
Cc1ccc(CNC(=O)c2cnc(N3CCN(c4ccncc4)CC3)c(Cl)c2)cc1.O=C(O)C(F)(F)F	92%
CNC(=O)NC1CCN(Cc2c(-c3cccs3)nc3ccccc3c2C(=O)N[C@@H](C)C2CCCCC2)CC1	99%
CN(C)CCNC(=O)N1CCCN(c2ncnc3cc(-c4ccccc4)sc23)CC1.O=C(O)C(F)(F)F	96%
CC(=O)O.Nc1nc(N)c2cc3ccc(OCc4ccccc4)cc3nc2n1	100%
Cc1cccc2nc(-c3cccc(-c4ccc(CNCc5ccccc5)cc4)c3)[nH]c12.O=C(O)C(F)(F)F	99%
Cl.N=C(N)Nc1ccc(OCCCCCOc2ccc(NC(=N)N)cc2)cc1	99%
Cl.O=C(Nc1ccc(C(=O)OCC2CCCN3CCCCC23)cc1)c1ccc([N+](=O)[O-])cc1 (stereo not given)	95%
CN1CCC=C(C(=O)NCC(C)(C)c2nc(-c3ccc(Cl)c(O)c3)c(-c3ccncc3)[nH]2)C1.Cl	96%
O=C(Nc1ccc(I)cc1)Nc1ccc(Cn2ncc(N3CCCNCC3)c(Cl)c2=O)cc1.O=C(O)C(F)(F)F	86%
COc1ccc(S(=O)(=O)NC2CCN(CCNC(=O)Nc3cc(C)nc4ccccc34)C2)cc1 (stereo not given)	88%
CC(=O)Nc1ccc([N+](=O)[O-])c2c(Br)cccc12	100%
Clc1nc(Cl)c2c(ccn2Cc2ccccc2)n1	100%
COc1ccc(NC(=O)Nc2ccc(C)c(-c3ccc(C(=O)NCCN4CCCC4)cc3)c2)cc1	95%
Cl.O=C(NCCCCN1CCC(c2ccc3c(c2OCCO)CCCC3)CC1)c1ccc2oc(-c3ccc(C(F)(F)F)cc3)cc2c1	93%
CCN(CCCN1CCCCC1)c1cc(C)nc(Nc2ccc(Cl)cc2C)n1.O=C(O)C(F)(F)F	95%
COc1ccc2nc3cc(Cl)ccc3c(N)c2c1.Cl	100%
O=C(c1cc(-c2cccs2)n[nH]1)N1CCN(S(=O)(=O)c2ccc(Cl)s2)CC1	84%

Structure (SMILES)	Inhibition
COc1ccc(CNCC2CCC(CNCCc3ccccc3)CC2)cc1Cl (stereo not given)	100%
CN(C)CCn1c(N)c(-c2nc3ccccc3s2)c2nc(C#N)c(C#N)nc21	94%
Clc1ccc2c(NCCc3ccccn3)ccnc2c1	92%
CC1CCCCN1Cc1cccc(-c2c[nH]c3nc(NC4CCCC4)ncc23)c1.O=C(O)C(F)(F)F (stereo not given)	93%
Cc1ccccc1C1CCN(C2CCC(NC(=O)C3=Cc4ccccc4OC3)CC2)CC1 (stereo not given)	91%
CCOC(=O)NCCSC(C)(C)[C@H](NC(=O)[C@H](Cc1cc2ccccc2s1)[C@H](CC)N(O)C=O)C(=O)Nc1nccs1	98%
O=C(N[C@H]1CCN(Cc2ccc(OCCN3CCNCC3)c(Cl)c2)C1)c1ccc(Cl)c(Cl)c1.O=C(O)C(F)(F)F	100%
Cc1nc(C(C)Nc2nncc(-c3ccc(Cl)cc3)n2)cs1 (stereo not given)	91%
O=C(O)C(F)(F)F.c1cc(CNCCN2CCNCC2)cc(-c2cccc(-c3nc4ccccc4[nH]3)c2)c1	89%
COc1cc(-n2cnc3cc(-c4ccc(Cl)cc4)sc3c2=O)ccc1OCCN1CCC(c2cccc(NC(C)=O)c2)CC1.O=C(O)/C=C\C(=O)O	99%
c1csc(-c2nc(N3CCCC3)ncc2-c2ccsc2)n1	89%
CCOc1ccc(-c2noc(-c3c[nH]c4ccccc4c3=O)n2)cc1	99%
O=C(CSc1nc(-c2ccccc2Cl)ns1)Nc1ccc2c(c1)OCO2	93%
CCC(C(=O)Nc1ccccc1)n1nc(-c2ccc(C)c(S(=O)(=O)N3CCCCC3)c2)ccc1=O (stereo not given)	85%
CCC(CC(NCCCCNC(=O)c1ccc(NC(=O)c2ccc(Cl)cc2)cc1)c1ccccc1)c1ccccc1OC (stereo not given)	100% and 89%
COc1ccc(CN2CCCN(Cc3ccc(C(=O)Nc4ccc(Cl)cc4)cc3)CC2)cc1.O=C(O)C(F)(F)F	91%
O=C(Nc1ccc(-c2cccc(-c3nc4cc(F)ccc4[nH]3)c2)cc1)Nc1ccc(Cl)c(Cl)c1	99%
CN(C)CCCOc1ccc(CN2CC[C@H](NC(=O)c3ccc(Cl)c(Cl)c3)C2)c2ccccc12.O=C(O)C(F)(F)F	100%
CCCCC(CC)CN1C(=O)C(c2ccccc2)(c2ccccc2)N=C1N.O=CO (stereo not given)	94%
CCCCc1ccccc1NS(=O)(=O)c1ccc(OC)c(N2CCNCC2)c1.Cl	91%

The compounds below were run on Plasmodium falciparum (assay: GSK_TCMDC: Inhibition of Plasmodium falciparum Dd2 in whole red blood cells, using parasite LDH activity as an index of growth. Test compounds present at 2uM).
Type: functional

Structure (SMILES)	Inhibition
Cl.N=C(N)Nc1ccc(OCCCCCOc2ccc(NC(=N)N)c(Cl)c2)cc1Cl	92%
CCOc1cc(C)ccc1N1CCN(CCN2CCC(NC(=O)c3ccc(-c4ccc(C#N)cc4)cc3)CC2)CC1	3%
O=C(/C=C/c1ccc(C(F)(F)F)cc1)NCCCCCN1CCN(C(=O)Nc2ccc(Cl)cc2)CC1	0%
Cc1ccc(CNC(=O)c2cnc(N3CCN(c4ccncc4)CC3)c(Cl)c2)cc1.O=C(O)C(F)(F)F	6%
CNC(=O)NC1CCN(Cc2c(-c3cccs3)nc3ccccc3c2C(=O)N[C@@H](C)C2CCCCC2)CC1	97%
CN(C)CCNC(=O)N1CCCN(c2ncnc3cc(-c4ccccc4)sc23)CC1.O=C(O)C(F)(F)F	37%
CC(=O)O.Nc1nc(N)c2cc3ccc(OCc4ccccc4)cc3nc2n1	75%
Cc1cccc2nc(-c3cccc(-c4ccc(CNCc5ccccc5)cc4)c3)[nH]c12.O=C(O)C(F)(F)F	100%
Cl.N=C(N)Nc1ccc(OCCCCCOc2ccc(NC(=N)N)cc2)cc1	100%
Cl.O=C(Nc1ccc(C(=O)OCC2CCCN3CCCCC23)cc1)c1ccc([N+](=O)[O-])cc1 (stereo not given)	25%
CN1CCC=C(C(=O)NCC(C)(C)c2nc(-c3ccc(Cl)c(O)c3)c(-c3ccncc3)[nH]2)C1.Cl	96%
O=C(Nc1ccc(I)cc1)Nc1ccc(Cn2ncc(N3CCCNCC3)c(Cl)c2=O)cc1.O=C(O)C(F)(F)F	30%
COc1ccc(S(=O)(=O)NC2CCN(CCNC(=O)Nc3cc(C)nc4ccccc34)C2)cc1 (stereo not given)	41%
CC(=O)Nc1ccc([N+](=O)[O-])c2c(Br)cccc12	0%
Clc1nc(Cl)c2c(ccn2Cc2ccccc2)n1	61%
COc1ccc(NC(=O)Nc2ccc(C)c(-c3ccc(C(=O)NCCN4CCCC4)cc3)c2)cc1	1%
Cl.O=C(NCCCCN1CCC(c2ccc3c(c2OCCO)CCCC3)CC1)c1ccc2oc(-c3ccc(C(F)(F)F)cc3)cc2c1	56%
CCN(CCCN1CCCCC1)c1cc(C)nc(Nc2ccc(Cl)cc2C)n1.O=C(O)C(F)(F)F	46%
COc1ccc2nc3cc(Cl)ccc3c(N)c2c1.Cl	100%
O=C(c1cc(-c2cccs2)n[nH]1)N1CCN(S(=O)(=O)c2ccc(Cl)s2)CC1	80%

Structure (SMILES)	Inhibition
COc1ccc(CNCC2CCC(CNCCc3ccccc3)CC2)cc1Cl (stereo not given)	29%
CN(C)CCn1c(N)c(-c2nc3ccccc3s2)c2nc(C#N)c(C#N)nc21	40%
Clc1ccc2c(NCCc3ccccn3)ccnc2c1	72%
CC1CCCCN1Cc1cccc(-c2c[nH]c3nc(NC4CCCC4)ncc23)c1.O=C(O)C(F)(F)F (stereo not given)	14%
Cc1ccccc1C1CCN(C2CCC(NC(=O)C3=Cc4ccccc4OC3)CC2)CC1 (stereo not given)	15%
CCOC(=O)NCCSC(C)(C)[C@H](NC(=O)[C@H](Cc1cc2ccccc2s1)[C@H](CC)N(O)C=O)C(=O)Nc1nccs1	98%
O=C(N[C@H]1CCN(Cc2ccc(OCCN3CCNCC3)c(Cl)c2)C1)c1ccc(Cl)c(Cl)c1.O=C(O)C(F)(F)F	5%
Cc1nc(C(C)Nc2nncc(-c3ccc(Cl)cc3)n2)cs1 (stereo not given)	55%
O=C(O)C(F)(F)F.c1cc(CNCCN2CCNCC2)cc(-c2cccc(-c3nc4ccccc4[nH]3)c2)c1	1%
COc1cc(-n2cnc3cc(-c4ccc(Cl)cc4)sc3c2=O)ccc1OCCN1CCC(c2cccc(NC(C)=O)c2)CC1.O=C(O)/C=C\C(=O)O	80%
c1csc(-c2nc(N3CCCC3)ncc2-c2ccsc2)n1	75%
CCOc1ccc(-c2noc(-c3c[nH]c4ccccc4c3=O)n2)cc1	93%
O=C(CSc1nc(-c2ccccc2Cl)ns1)Nc1ccc2c(c1)OCO2	77%
CCC(C(=O)Nc1ccccc1)n1nc(-c2ccc(C)c(S(=O)(=O)N3CCCCC3)c2)ccc1=O (stereo not given)	67%
CCC(CC(NCCCCNC(=O)c1ccc(NC(=O)c2ccc(Cl)cc2)cc1)c1ccccc1)c1ccccc1OC (stereo not given)	56% and 76%
COc1ccc(CN2CCCN(Cc3ccc(C(=O)Nc4ccc(Cl)cc4)cc3)CC2)cc1.O=C(O)C(F)(F)F	3%
O=C(Nc1ccc(-c2cccc(-c3nc4cc(F)ccc4[nH]3)c2)cc1)Nc1ccc(Cl)c(Cl)c1	24%
CN(C)CCCOc1ccc(CN2CC[C@H](NC(=O)c3ccc(Cl)c(Cl)c3)C2)c2ccccc12.O=C(O)C(F)(F)F	97%
CCCCC(CC)CN1C(=O)C(c2ccccc2)(c2ccccc2)N=C1N.O=CO (stereo not given)	98%
CCCCc1ccccc1NS(=O)(=O)c1ccc(OC)c(N2CCNCC2)c1.Cl	2%
